# Reference: paper PMC5540273 (PLoS ONE, 2017)
# Read-outs that look alike come from different tables or passages of the source.
# Key:
# STK16 = settings: concentration: 1 μM, replicates: in singlicate; n = 1
# STK33 = settings: concentration: 1 μM, replicates: in singlicate; n = 1
# STK35 = settings: concentration: 1 μM, replicates: in singlicate; n = 1
# STK36 = settings: concentration: 1 μM, replicates: in singlicate; n = 1
# STK39 = settings: concentration: 1 μM, replicates: in singlicate; n = 1
# SYK = settings: concentration: 1 μM, replicates: in singlicate; n = 1
# SgK110 = settings: concentration: 1 μM, replicates: in singlicate; n = 1
# TAK1 = test system: T1, TAK1; settings: concentration: 1 μM, replicates: in singlicate; n = 1
# T1 construct: gene MAP3K7
# TAOK1 = settings: concentration: 1 μM, replicates: in singlicate; n = 1
# TAOK2 = settings: concentration: 1 μM, replicates: in singlicate; n = 1
# TAOK3 = settings: concentration: 1 μM, replicates: in singlicate; n = 1
# TBK1 = settings: concentration: 1 μM, replicates: in singlicate; n = 1
# TEC = settings: concentration: 1 μM, replicates: in singlicate; n = 1
# TESK1 = settings: concentration: 1 μM, replicates: in singlicate; n = 1
# TGFBR1 = settings: n = 1
# TGFBR2 = settings: concentration: 1 μM, replicates: in singlicate; n = 1
# TIE1 = settings: concentration: 1 μM, replicates: in singlicate; n = 1
# TIE2 = test system: T2, TIE2; settings: concentration: 1 μM, replicates: in singlicate; n = 1
# T2 construct: gene TEK
# TLK1 = settings: concentration: 1 μM, replicates: in singlicate; n = 1
# TLK2 = settings: concentration: 1 μM, replicates: in singlicate; n = 1
# [1] = concentration: 1 μM, replicates: in singlicate
# 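Also: KINOMEscan kinase panel screen.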
compound,measurement,setting,value
COc1ccccc1CNC(=O)c1cc(C(=O)c2ccccc2C)c[nH]1 [GSK364507],%Inh,STK16,11%
same,%Inh,STK33,0%
same,%Inh,STK35,0%
same,%Inh,STK36,0%
same,%Inh,STK39,14%
same,%Inh,SYK,16%
same,%Inh,SgK110,0%
same,%Inh,TAK1,0%
same,%Inh,TAOK1,0%
same,%Inh,TAOK2,0%
same,%Inh,TAOK3,0%
same,%Inh,TBK1,19%
same,%Inh,TEC,0%
same,%Inh,TESK1,36%
same,%Inh,TGFBR1; [1],9%
same,%Inh,TGFBR2,0%
same,%Inh,TIE1,0%
same,%Inh,TIE2,0%
same,%Inh,TLK1,0%
same,%Inh,TLK2,0%
Fc1cc(Cl)ccc1Nc1ccnc2cc(-c3ccc(CN4CCCCC4)o3)ccc12 [GW560116],%Inh,STK16,1%
same,%Inh,STK33,0%
same,%Inh,STK35,0%
same,%Inh,STK36,0%
same,%Inh,STK39,0%
same,%Inh,SYK,0%
same,%Inh,SgK110,0%
same,%Inh,TAK1,0%
same,%Inh,TAOK1,0%
same,%Inh,TAOK2,0%
same,%Inh,TAOK3,0%
same,%Inh,TBK1,14%
same,%Inh,TEC,5%
same,%Inh,TESK1,19%
same,%Inh,TGFBR1; [1],0%
same,%Inh,TGFBR2,0%
same,%Inh,TIE1,0%
same,%Inh,TIE2,0%
same,%Inh,TLK1,0%
same,%Inh,TLK2,0%
Cc1cccc(-c2nc(C)cc(Nc3ccncc3)n2)n1 [GSK257997],%Inh,STK16,2%
same,%Inh,STK33,0%
same,%Inh,STK35,0%
same,%Inh,STK36,0%
same,%Inh,STK39,0%
same,%Inh,SYK,34%
same,%Inh,SgK110,0%
same,%Inh,TAK1,24%
same,%Inh,TAOK1,0%
same,%Inh,TAOK2,0%
same,%Inh,TAOK3,0%
same,%Inh,TBK1,15%
same,%Inh,TEC,0%
same,%Inh,TESK1,15%
same,%Inh,TGFBR1; 1 µM,100%
same,%Inh,TGFBR2,4%
same,%Inh,TIE1,0%
same,%Inh,TIE2,8%
same,%Inh,TLK1,8%
same,%Inh,TLK2,0%
COc1ccc(Nc2nccc(NCCNC(=O)Nc3ccccc3F)n2)cc1 [GSK1379901],%Inh,STK16,18%
same,%Inh,STK33,0%
same,%Inh,STK35,0%
same,%Inh,STK36,0%
same,%Inh,STK39,10%
same,%Inh,SYK,32%
same,%Inh,SgK110,0%
same,%Inh,TAK1,0%
same,%Inh,TAOK1,0%
same,%Inh,TAOK2,0%
same,%Inh,TAOK3,0%
same,%Inh,TBK1,21%
same,%Inh,TEC,12%
same,%Inh,TESK1,44%
same,%Inh,TGFBR1; [1],3%
same,%Inh,TGFBR2,0%
same,%Inh,TIE1,0%
same,%Inh,TIE2,0%
same,%Inh,TLK1,0%
same,%Inh,TLK2,0%
Cc1cccc(-c2nc(Nc3ccc4[nH]ncc4c3)c3ccccc3n2)n1 [GW857175],%Inh,STK16,17%
same,%Inh,STK33,0%
same,%Inh,STK35,0%
same,%Inh,STK36,15%
same,%Inh,STK39,14%
same,%Inh,SYK,5%
same,%Inh,SgK110,0%
same,%Inh,TAK1,0%
same,%Inh,TAOK1,33%
same,%Inh,TAOK2,9%
same,%Inh,TAOK3,19%
same,%Inh,TBK1,35%
same,%Inh,TEC,3%
same,%Inh,TESK1,5%
same,%Inh,TGFBR2,0%
same,%Inh,TIE1,17%
same,%Inh,TIE2,49%
same,%Inh,TLK1,23%
same,%Inh,TLK2,0%
